DT40 TDP1 CPT – growth inhibition of DT40 Tdp1-/-;hTDP1 cells with camptothecin (screen for TDP1 inhibitors); chicken DT40 Tdp1-/-;hTDP1 cells + 20 nM CPT, ATP luminescence, 48 h; Potency, µM (top dose mostly 46.2 µM), inactives show top-dose activity change, negative = growth inhibition, actives largely listed as inhibitors; 12% of 420,000 active; AID 686979; also: potency is read from the fitted curve at half-maximal effect; nearly all actives have a fitted effect of over 55% in size
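Chicken DT40 Tdp1-/- cells complemented with human TDP1, 400 cells/well, exposed to compounds plus 20 nM camptothecin for at least 48 h at 37 C; viability read as ATP content by CellTiter-Glo luminescence.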
LDHA inh – blocks human lactate dehydrogenase A. purified LDHA, NADH/diaphorase-resazurin fluorescence; stronger effect = lower value. activity change, % (values are at about 110 or 230 µM). 0.15% of 480,000 active. AID 1347041; in the data active = activity change below about -30%; inconclusive = mostly about -25% to -30%;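 also: plate controls were DMSO wells for no effect and wells without enzyme for full effect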
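Resorufin fluorescence (ex540/em590), read at 0 and 20 min after diaphorase/resazurin addition, reports the NADH left after a 5 min room-temperature reaction of 2 nM human LDH5 with 0.06 mM NADH and 0.2 mM pyruvate.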
RORg inh – blocks mouse ROR gamma transcriptional activity; P51450; Drosophila S2 Gal4-RORgamma UAS-luciferase reporter, 20 h; Potency, µM (top dose mostly 53.6 µM), inactives show at the top dose activity change, negative = inhibition, most hits filed as inhibitors; 5.4% of 310,000 active; also: potency is read from the fitted curve at half-maximal effect; nearly all actives have a fitted effect of over 60% in size
Target sequence (P51450 whole entry, looked up, the tested form may be a part): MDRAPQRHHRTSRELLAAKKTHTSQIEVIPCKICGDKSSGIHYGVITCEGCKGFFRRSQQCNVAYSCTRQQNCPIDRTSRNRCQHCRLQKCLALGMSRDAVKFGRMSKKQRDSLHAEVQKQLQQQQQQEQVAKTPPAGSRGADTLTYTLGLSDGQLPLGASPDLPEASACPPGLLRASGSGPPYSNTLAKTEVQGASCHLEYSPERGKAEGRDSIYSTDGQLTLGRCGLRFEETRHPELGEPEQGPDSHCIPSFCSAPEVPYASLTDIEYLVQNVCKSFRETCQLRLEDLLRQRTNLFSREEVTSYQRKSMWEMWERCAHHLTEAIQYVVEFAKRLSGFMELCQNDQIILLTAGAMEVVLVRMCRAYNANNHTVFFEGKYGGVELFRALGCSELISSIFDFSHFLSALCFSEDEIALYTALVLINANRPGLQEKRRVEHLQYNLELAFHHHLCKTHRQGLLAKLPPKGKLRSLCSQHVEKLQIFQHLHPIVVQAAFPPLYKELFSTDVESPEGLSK
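Using a luciferase readout, inhibitors were identified by reduced reporter activity in Drosophila cells coexpressing a copper-inducible Gal4–ROR gamma fusion and UAS-driven Photinus luciferase, incubated 20 hr after 700 uM copper sulfate.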
IL-1B inflam inh – inflammasome signaling inhibition, IL-1 beta readout; activity change, % at 57.5 µM; THP-1 LPS/ATP IL-1B secretion, AlphaLISA, 16 h; stronger effect = lower value; 4.7% of 360,000 active; in the data active = activity change below about -50%; inconclusive = mostly about -30% to -49%
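Secreted IL-1B measured by AlphaLISA bead assay after 16 h compound exposure of THP-1 cells; compounds (final up to 57.5 uM) added 1 h before LPS (250 ng/mL) and ATP (1.25 mM) stimulation; lower signal means less secretion.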
Gal4-VP16 FLuc – Gal4-VP16 reporter inhibition counter-screen. Drosophila S2 Gal4-VP16 UAS-luciferase, luminescence, 20 h. Potency, µM (doses to about 53.6 µM), inactives show top-dose activity, negative = inhibition, actives largely listed as inhibitors. 3.5% of 310,000 active. AID 2546;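 also: Gal4-VP16 expression switched on by copper sulfate through the metallothionein promoter; potency is read from the fitted curve at half-maximal effect; nearly all actives have a fitted effect of over 50% in size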
TDP1 cell noCPT – qHTS for Inhibitors of human tyrosyl-DNA phosphodiesterase 1 (TDP1): qHTS in cells in absence of CPT; DT40 Tdp1-/- hTDP1 cells, no CPT, ATP luminescence, 48 h; Potency, µM (titrated, usually from 46.2 µM), inactives show at the top dose activity change, negative = growth inhibition, usual class: inhibitors; 15% of 420,000 active; AID 686978, 2013; also: potency is read from the fitted curve at half-maximal effect; nearly all actives have a fitted effect of over 55% in size
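No-CPT arm: Tdp1-/-;hTDP1 DT40 cells (400/well) plus compounds, incubated ≥48 hr at 37 °C. Readout CellTiter-Glo luminescence.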
The depositor's hits bear a star; ? = inconclusive; . = no result given; [ ] = another dose, or the depositor's remark. This is a sample that favours compounds with a hit; in the whole collection about 18% have one here. Unless noted, calls follow the shape of the dose curve; as a rule, active = well fitted curve in the direction sought with a large enough effect; inconclusive = small, poorly fitted or top-dose-only effect, or another doubt; inactive = no such curve, though single readings can be large; an effect the other way counts as inactive or inconclusive. Unless noted, % is scaled to controls: 0 for no effect and ±100 for the full control effect.

SMILES	DT40 TDP1 CPT	LDHA inh	RORg inh	IL-1B inflam inh	Gal4-VP16 FLuc	TDP1 cell noCPT
CC(NS(=O)(=O)c1cc(F)cc(F)c1)C(=O)N1CCCC1 (stereo unspecified)	.	-4.3	.	.	.	.
COc1ccc(-c2cc3nc(NCc4ccc(NC(C)=O)cc4)n(C)c(=O)c3s2)cc1OC	-0.3%	0.2	.	4.3	.	-1.1%
COCCSc1ccccc1C(=O)Nc1cc(C)ccn1	?	-5.9	-10.5%	10.1	-10.8%	23.1µM*
O=C(c1ccc(Br)cc1)N(Cc1cccc2[nH]ccc12)C1CC1	.	7.5	.	.	.	.
CCOC(=O)c1[nH]c(C=O)c(CC)c1C	.	5.8	.	.	.	.
COC(=O)c1ccc2c(=O)n(CCCCCC(=O)NCCc3ccccc3)c(=O)[nH]c2c1	?	8.6	.	.	.	18.4µM*
NC(N)=NC(N)=Nc1cccc(Cl)c1	?	8.0	5.6%	-19.3	-13.6%	21.1µM*
Cc1ccc(C(=O)CC(c2cccs2)S(=O)(=O)c2ccc(C)cc2)cc1 (stereo unspecified)	?	-4.1	30.9%[10 µM]	-7.7	16.9%	14.6µM*
COc1ccccc1C(=O)N(Cc1ccccc1)c1ccc(C)cc1	14.6µM*	-0.8	-22.8%	?	-20.0%	?
COc1cc2c(cc1OC)C(c1cccs1)N(C(=O)c1cccnc1)CC2 (stereo unspecified)	4.61µM*	-1.6	11.5%	49.5	7.3%	2.91µM*
Cc1ccc2nc(-c3cccc(Cl)c3)c(Cc3cccc(F)c3)n2c1	?	2.5	.	0.0	.	?
C=CCn1c(SCC(=O)Nc2cc(C)on2)nc2sc3c(c2c1=O)CCCC3	23.1µM*	-7.3	-4.7%	19.5	3.9%	9.2µM*
Cc1ccc(S(=O)(=O)NCC(=O)N/N=C/c2ccc(Cl)cc2Cl)cc1	5.5%	-6.7	?	?	?	-3.5%
NC(=O)CCCn1c(C(=O)c2ccc(Cl)cc2)c2ccc([N+](=O)[O-])cc2[n+]1[O-]	3.66µM*	1.7	.	-10.1	.	8.2µM*
Cc1cccc(OCC(=O)NCC(=O)N/N=C/c2cc(Br)cc(Br)c2O)c1	?	-7.7	2µM*	96.6	6.31µM*	?
CC(C)=CCC/C(C)=C/CNC(=O)C[C@H]1C[C@H](C(=O)N2CCCCC2)[C@@]2(C)c3[nH]c4cc(-c5ccco5)ccc4c3CCN2C1=O	?	-6.7	.	-67.5*	.	20.6µM*
O=C(NC1CCCCC1)C1c2ccccc2C(=O)N1Cc1ccc2c(c1)OCO2 (stereo unspecified)	-1.9%	-4.6	0.5%	-12.8	-1.4%	1.5%
COc1cccc(CN(Cc2ccco2)C(c2ccc(F)cc2)c2nnnn2C(C)(C)C)c1 (stereo unspecified)	?	3.2	-3.4%	?	2.82µM*	?
CCc1ccccc1NC(=O)CN(C)C(=O)CSc1nnc(Nc2cccc(C)c2)s1	-10.9%	-2.3	?	-6.1	-11.4%	?
NC(=O)CNc1ncc(C(F)(F)F)cc1Cl	-0.2%	-13.2	-5.3%	14.9	-9.4%	-10.0%
Cc1cc(NC(=O)c2cc([N+](=O)[O-])ccc2Cl)no1	?	-7.0	14.3%	?	-2.2%	16.4µM*
CCOc1ccc(-c2nonc2NC(=O)c2oc3ccccc3c2C)cc1OCC	.	0.9	.	.	.	.
COc1ccc(C(=O)Nc2ccccc2N2CCN(C(=O)c3ccccc3)CC2)cc1Br	?	-0.4	-14.3%	?	-11.3%	?
O=S(=O)(Nc1nc2ccccc2nc1N1CCCCCC1)c1ccc2c(c1)OCCO2	.	10.3	.	.	.	.
O=C(CSc1nc(-c2ccccc2)cc(=O)[nH]1)Nc1oncc1-c1ccccc1	.	9.0	.	.	.	.
SMILES	DT40 TDP1 CPT	LDHA inh	RORg inh	IL-1B inflam inh	Gal4-VP16 FLuc	TDP1 cell noCPT
Cn1nc(C(C)(C)C)cc1C(=O)N1CCCCC1c1cc(C(=O)NCc2ccc(F)cc2)no1 (stereo unspecified)	20.6µM*	-2.0	.	-17.2	.	13µM*
COc1cccc(CNC(=O)c2ncoc2-c2cccs2)c1	.	16.0	.	.	.	.
O=C(Nc1cccc(-c2nc3c(s2)CCCC3)c1)C1CC1	.	12.6	.	.	.	.
C=CCN(CC(F)(F)F)C(=O)c1ccc(NC(=O)NC2CC2)cc1	.	-0.7	.	.	.	.
CN(CC(=O)Nc1cccc(S(=O)(=O)N2CCCC2)c1)CC(=O)Nc1ccc(Cl)c(C(F)(F)F)c1	?	-4.2	.	-65.9*	.	16.4µM*
O=C(NCCCN1CCN(c2ccccc2F)CC1)c1nnc(Cc2ccc(Cl)cc2Cl)o1	20.6µM*	3.9	.	.	.	14.6µM*
CC(=O)N1CCN(C(=O)Cn2c(NCc3ccccc3)nc3ccccc32)CC1	.	0.6	.	.	.	.
Cc1ccc(C(=O)COC(=O)c2cc(=O)[nH]c3ccc(C)cc23)cc1	.	-1.9	.	.	.	.

Assay outcomes (PubChem)
